Compound activity as filed in PubChem BioAssay.
Compounds with a hit are over-represented: about 3.8% of the library has one in this group of screens.
Jurkat NFkB inh = inhibitors of the PMA/ionomycin-induced NF-kB reporter in Jurkat cells | PMA/ionomycin-induced NF-kB luciferase reporter, luminescence | inhibition, % at 4 µM | actives 0.53% (n = 330,000); in the data active means inhibition above about 50%
697 NFkB inh = lowers PMA/ionomycin-induced NF-kB signal in 697 B cells. 697 B-cell NF-kB luciferase reporter, 16 h. inhibition, % at 4 µM. actives 0.33% (n = 330,000). AID 435022; in the data active means inhibition above about 35%
Beta apoptosis = beta cell apoptosis inhibition; INS-1E cytokine-induced death, ATP luminescence, 48 h; percent of positive-control rescue, neutral wells zero; protection from apoptosis, % (no concentration beside the values); actives 0.8% (n = 300,000);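 active means Every replicate reaches about 75%, or at least half do and their mean reaches it too, limit read from the data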;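 further: 0% = cytokine-treated negative control wells and 100% = positive control rescue; higher means more ATP so stronger rescue from cytokine killing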
NTR1 agonist = NTR1 (human) agonism; P30989; NTR1-U2OS beta-arrestin-GFP spot imaging, agonist mode; activation, % at 20 µM; actives 0.17% (n = 330,000); AID 493036;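 active means activation at or above 40% of the spot to cytoplasm intensity ratio, with at least 20 cells analyzed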;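 further: 0% = DMSO without peptide and 100% = 100 nM NTR1 peptide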
Target sequence (P30989 whole entry, looked up): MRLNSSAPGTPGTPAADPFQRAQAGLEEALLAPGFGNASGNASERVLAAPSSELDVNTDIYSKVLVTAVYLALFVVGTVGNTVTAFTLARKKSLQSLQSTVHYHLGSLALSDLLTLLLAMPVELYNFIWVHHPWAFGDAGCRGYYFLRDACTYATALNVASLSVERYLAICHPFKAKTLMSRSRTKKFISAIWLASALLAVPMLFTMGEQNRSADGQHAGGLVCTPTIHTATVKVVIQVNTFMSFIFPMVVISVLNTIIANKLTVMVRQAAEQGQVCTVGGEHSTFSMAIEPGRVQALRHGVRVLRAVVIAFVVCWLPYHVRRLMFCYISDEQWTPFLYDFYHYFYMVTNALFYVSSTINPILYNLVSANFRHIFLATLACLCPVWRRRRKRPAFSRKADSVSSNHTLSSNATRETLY
Bfl-1 A1 inh = inhibitors of the anti-apoptotic protein A1, read as caspase activation. MEF A1-2A-BIM cells, Caspase-Glo 3/7 luminescence, 3 h; percent of clofoctol response, vehicle zero. caspase activation, % (no concentration beside the values). actives 0.066% (n = 330,000). AID 2462;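 active means over half of replicate activation scores above 10%, or exactly half above 10 with the replicate mean above 10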
Mdm2-MdmX inh = disrupts the human Mdm2-MdmX interaction. O15151+Q00987. inhibition, % at 8 µM. SaOS-2 split-luciferase Mdm2/MdmX complementation, luminescence. AID 485346. actives 3% (n = 330,000);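 active means inhibition of at least 50% at 8 µM in the primary screen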
Mdm2-MdmX conf = confirmation of human Mdm2/MdmX interaction inhibitors; inhibition, % at 8 µM; shares compounds with Mdm2-MdmX inh; actives 55% (n = 10,000); Mdm2-MdmX binding, luminescent assay; in the data active means inhibition above about 40%
Full FLuc ctr = inhibits full-length luciferase, flagging false Mdm2/MdmX hits; shares compounds with Mdm2-MdmX inh; SaOS-2 full-length luciferase counterscreen, luminescence; inhibition, % at 8 µM; actives 77% (n = 6,200);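 active means mean inhibition at 8 µM reaching about 37%, which flags the compound as non-specific, limit read from the data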;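 further: p53-null SaOS-2 cells with luciferase driven by a doxycycline-inducible promoter; compound on cells about two nights before reading with doxycycline added after day one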
An asterisk follows results filed as active; x = not tested or not shown.

SMILES	Jurkat NFkB inh	697 NFkB inh	Beta apoptosis	NTR1 agonist	Bfl-1 A1 inh	Mdm2-MdmX inh	Mdm2-MdmX conf	others
CC(C)c1onc(C(=O)N2CCN(C(c3ccccc3)c3ccccc3)CC2)c1[N+](=O)[O-]	-2.5	-0.1	-2.3	-2.3	-0.5	74.0*	94.5*	Full FLuc ctr=63.9*
Cc1cc(NS(=O)(=O)c2ccc(NC(=O)C(C)Oc3cc(C)c(Cl)c(C)c3)cc2)no1 (centres undefined)	3.7	18.0	-3.1	-0.3	-0.3	6.6	x
CCC(C)[C@H](NS(=O)(=O)c1ccc(C)cc1)C(=O)N1CCC(C(=O)N[C@H](C(=O)O)c2ccccc2)CC1 (some centres undefined)	17.0	-0.9	-1.7	-0.7	1.6	10.2	x
COc1ccc2cc(C(N)=O)c(=Nc3ccc(C)cc3)oc2c1	-2.8	-37.6	-2.5	3.9	0.5	54.0*	46.4*	Full FLuc ctr=35.2
O=C(O)c1ccccc1-c1ccccc1C(=O)Nc1ccc(-c2nc3cc(Cl)ccc3o2)cc1	-54.0	-34.8	-7.0	3.9	0.4	-78.4	x
Cc1ccc(NC(=O)Cc2nc(COC(=O)Cc3cccc(C(F)(F)F)c3)cs2)cc1	0.7	-3.1	x	0.6	x	-2.2	x
CCN(CC)CCNc1ncnc2c1sc1nc(N3CCOCC3)c3c(c12)CC(C)(C)SC3	16.8	-25.8	103.2*	18.1	0.4	63.5*	39.5	Full FLuc ctr=54.0*
OCCN1CCN(CC/C=C2/c3ccccc3Sc3ccc(Cl)cc32)CC1	2.7	15.8	-6.1	4.9	1.3	60.8*	23.9
COc1ccc(OC)c(C2=Nn3c(nnc3-c3cccc(OC(C)C)c3)SC2)c1	-11.5	-21.4	2.9	14.6	-1.0	7.9	x
Cc1ccc(C(=O)NC(C)C2CC3CCC2C3)c(C)c1 (centres undefined)	-24.7	-23.0	2.6	2.9	0.4	1.6	x
COc1cc(CNCCc2c[nH]c3ccccc23)ccc1OCc1ccc(F)cc1	2.4	-9.1	31.4	15.7	-0.3	99.0*	59.0*	Full FLuc ctr=56.6*
Cc1cc(SCC(=O)c2ccc(O)c(O)c2)n2nc(C)c(-c3ccccc3)c2n1	19.9	-0.1	0.4	8.0	1.7	51.9*	57.1*	Full FLuc ctr=54.4*
O=C(C[C@H]1C[C@H](C(=O)N2CCCCC2)[C@@]2(CCc3ccccc3)c3[nH]c4ccc(Cl)cc4c3CCN2C1=O)NCCN1CCOCC1	x	22.8	x	0.2	x	83.1*	42.1*	Full FLuc ctr=42.1*
Cc1ccccc1C1C(C#N)=C2N=C(N)c3c(sc4c3CCCCC4)N2C2=C1C(=O)CC(C)(C)C2 (centres undefined)	2.2	-15.8	-3.6	3.6	-0.3	39.3	x
Cc1ccc(-c2nc3ccccc3o2)cc1NC(=S)NC(=O)/C=C/c1ccco1	-38.4	-52.2	x	2.0	1.1	54.9*	30.3
COc1cccc(NC(=O)COc2ccc(C(=O)N3CCN(C)CC3)cc2)c1	1.2	-21.1	-7.1	0.7	0.1	16.5	x
O=c1c([N+](=O)[O-])c(O)c2cccc3c2n1CCC3	4.1	-8.4	-3.0	-0.9	0.6	8.7	x
CC1(C)Cc2c(c(N3CCOCC3)nc3sc4c(=O)[nH]cnc4c23)CS1	0.6	6.3	8.2	2.9	0.3	5.7	x
COc1ccc(NC(=O)CCc2nnc3ccc(NCc4ccc5c(c4)OCO5)nn23)cc1	2.2	-24.7	3.4	0.7	0.0	8.8	x
C[C@H](CO)N1C[C@H](C)[C@@H](CN(C)S(=O)(=O)c2ccc(F)cc2)Oc2ccc(NC(=O)Nc3ccc(C(F)(F)F)cc3)cc2C1=O	13.2	15.3	-0.9	1.1	1.1	75.1*	16.4
O=C(COc1ccc(S(=O)(=O)N2CCOCC2)cc1)Nc1ccc(Cl)c(C(F)(F)F)c1	26.2	19.2	x	3.7	0.8	60.6*	42.9*	Full FLuc ctr=65.4*
CCC1(CC)NC(=O)N(CC(=O)OCC(=O)Nc2ncc(Cl)cc2Cl)C1=O	-3.7	4.9	-2.3	-0.5	0.4	9.7	x
CCOC(=O)C1=CN(CC)S(=O)(=O)NC1CC (centres undefined)	x	7.9	x	0.4	x	29.6	x
COc1cc(/C=C/c2ccc3cccc(O)c3n2)c(Br)cc1O	-25.0	-43.5	38.9	29.9	-6.3	97.5*	39.4	Full FLuc ctr=29.2
CCc1cc(-c2[nH]ncc2-c2nc3ccccc3n2C)c(O)cc1O	11.3	24.3	-1.2	0.0	0.1	16.0	x
SMILES	Jurkat NFkB inh	697 NFkB inh	Beta apoptosis	NTR1 agonist	Bfl-1 A1 inh	Mdm2-MdmX inh	Mdm2-MdmX conf	others
CCCCn1nc(C(=O)NCc2ccccc2CN2CCCC2)c2ccccc2c1=O	-15.6	-32.6	-7.7	2.0	0.4	38.8	x
COC(=O)c1c(-c2ccc(OC)cc2)oc2ccccc12	5.3	-3.4	2.9	-3.5	0.9	17.0	x
COc1cc(C(CCN2CCCC2)c2c(OC)cc(OC)c3ccc(=O)oc23)cc(OC)c1OC (centres undefined)	2.6	25.2	4.4	-1.8	-0.2	-7.2	x
COc1ccc(N=C2C(=Nc3ccc(OC)cc3)N(c3ccc(OC)cc3)C(=S)N2C(=O)c2ccc(OC)cc2)cc1	-7.9	11.6	3.1	10.0	-0.8	-18.4	x
COc1ccc(Oc2c(Cl)cnn(-c3ccc(Cl)c(Cl)c3)c2=O)cc1	5.4	6.3	-2.5	-0.7	-0.4	85.4*	-5.8
CC(=O)Nc1ccc(Nc2ccc3c4c(cc(=O)n3C)-c3ccccc3C(=O)c24)cc1	-8.6	14.5	18.4	0.1	-0.6	58.9*	30.3
Cc1ccc(OCCSCc2nnc(NC(=O)Nc3cccc(Cl)c3)s2)cc1	27.7	-18.6	5.9	4.7	-0.6	91.5*	81.6*	Full FLuc ctr=96.7*
Cc1c(C(=O)NC(=S)Nc2ccc(NC(=O)c3cccs3)cc2)oc2ccccc12	8.3	-4.4	11.5	1.4	0.4	62.0*	10.8
C[C@H](CO)N1C[C@H](C)[C@@H](CN(C)S(=O)(=O)c2ccc(F)cc2)Oc2c(NC(=O)Nc3ccc(C(F)(F)F)cc3)cccc2C1=O	-1.0	20.0	11.3	13.6	0.4	48.0	x
CCOc1ccc(CN(C(=O)c2cc(=O)c3cc(C)cc(C)c3o2)C2CCS(=O)(=O)C2)cc1 (centres undefined)	3.5	-2.0	10.2	2.4	-2.0	10.1	x
O=C(Nc1cnn(C23CC4CC(CC(C4)C2)C3)c1)c1cnn2c(C(F)(F)F)cc(-c3ccco3)nc12	-6.3	11.5	20.3	11.3	-0.2	58.1*	16.6
O=c1c(O[C@@H]2O[C@H](CO)[C@@H](O)[C@H](O)[C@H]2O)c(-c2ccc(O)c(O)c2)oc2cc(O)cc(O)c12	-0.7	-0.1	x	-1.2	x	51.5*	14.8
Cc1ccc(NC(=O)c2cc(N3CCOCC3)nc3ccccc23)cc1	5.5	-6.4	-3.0	0.3	0.3	54.8*	33.6	Full FLuc ctr=45.5*
COc1nc(-c2ccc(Cl)cc2)ccc1-c1noc(-c2ccco2)n1	-20.5	-25.3	-1.1	-0.1	-0.4	53.7*	-9.1
COc1ccc(CC2=CC(=O)c3ccccc3C2=O)cc1	16.2	-105.5	x	20.0	-0.4	54.8*	12.8
